# Hit rate of the full screen: of about 340,000 compounds, about 1,000 (0.29%) were called active. No stated cut-off is given here; in the data, inconclusive means inhibition above about 29% without an active follow-up result; inactive means below that. The list is a sample of the results. Measured potencies and affinities stand elsewhere.
# Target: Genome polyprotein (Dengue virus type 2 (strain 16681-PDK53)) (UniProt P29991)
# Test: flavivirus cap methylation enzyme inhibition – biochemical, confirmation dose response, primary screen (AID 588689)
# Conditions: Dengue-2 NS5 methyltransferase capping enzyme assay, at 25 µM, stronger effect = higher value
# [1] = measured here: pilot screen replicate inhibition
Structure (SMILES),inhibition,inhibition [1] [%]
COc1ccc(OCC(=O)N2CCCC2=O)c([N+](=O)[O-])c1,0.65% (inactive),–
CC(C)CC(NC(=O)C(NC(=O)OC(C)(C)C)C(C)C)C(=O)N1CCCC1C(N)=O (configuration not stated),-8.35% (inactive),–
COc1cccc(-c2noc(CCC(=O)NCC3CCCO3)n2)c1 (configuration not stated),1.45% (inactive),–
CNC[C@@H]1OCc2cnnn2CCCC(=O)N([C@H](C)CO)C[C@H]1C,2.27% (inactive),–
O=C(CCNC(=O)c1ccc([N+](=O)[O-])cc1)Oc1ccc(F)c(F)c1,-4.42% (inactive),–
CCOC(=O)Cn1cnc2sc3c(c2c1=O)CCC3,-3.92% (inactive),–
Cn1ccnc1SCC(=O)Nc1cc(F)ccc1F,-1.95% (inactive),–
COc1cccc2c1C(=O)C=C(C)C2=O,5.85% (inactive),–
COC1=CC(=O)c2ccccc2C1=O,0.72% (inactive),–
Cc1ccc(C)c(OCC(O)CN2CCc3ccccc3C2)c1C (configuration not stated),-0.98% (inactive),–
CNS(=O)(=O)c1cccc(C(=O)NCC(c2ccco2)N(C)C)c1 (configuration not stated),-4.17% (inactive),–
Cc1ccc(NC(=O)COC(=O)C2C3CC4OC(=O)C2C4C3)cc1 (configuration not stated),-4.16% (inactive),–
COc1ccc(N2CC(C(=O)OCC(=O)Nc3cccc(C)c3)CC2=O)cc1 (configuration not stated),-2.68% (inactive),–
CCC(c1ccc(O)c(O)c1)C(CC)c1ccc(O)c(O)c1 (configuration not stated),-0.78% (inactive),–
CCC(c1ccc(O)cc1)C(CC)c1ccc(O)cc1 (configuration not stated),-4.4% (inactive),–
O=C(O)c1ccccc1SCc1csc(-c2ccccc2)n1,-4.89% (inactive),–
O=C(Cc1ccc(Br)cc1)NCCCn1ccnc1,-12.3% (inactive),–
CCc1ccc(S(=O)(=O)Nc2ccc(O)c3ccccc23)cc1,36.9% (inactive),–
O=C(c1ccccc1NS(=O)(=O)c1cccc([N+](=O)[O-])c1)N1CCCC1,-1.62% (inactive),–
CCc1ccc(S(=O)(=O)NC(CC(=O)O)c2ccccc2)cc1 (configuration not stated),-2.12% (inactive),–
CC(=O)Nc1ccccc1NS(=O)(=O)c1ccc(Cl)cc1,-10.2% (inactive),–
CC(=O)Nc1ccccc1NS(=O)(=O)c1cccc([N+](=O)[O-])c1,-5.88% (inactive),–
Cc1ccc(S(=O)(=O)Nc2ccc(Br)cc2C(NCC(=O)O)c2ccccc2)cc1 (configuration not stated),-7.12% (inactive),–
Cc1oc2c(cc(NS(=O)(=O)c3ccc(Cl)cc3)c3ccccc32)c1C(=O)O,14.3% (inactive),–

Structure (SMILES),inhibition,inhibition [1] [%]
COC(=O)CNC(c1ccccc1)c1cc(Br)ccc1NS(=O)(=O)c1ccccc1 (configuration not stated),-1.28% (inactive),–
COc1ccccc1OCC(=O)OCC(=O)NC1CCCCC1,1.94% (inactive),–
Cc1ccc(CNC(=O)C(C)C2Sc3ccccc3NC2=O)cc1 (configuration not stated),3.04% (inactive),–
CC(=O)c1ccc(S(=O)(=O)N2CCN(c3nn(C)c(=O)n(C)c3=O)CC2)cc1,-1.46% (inactive),–
CCn1nc(C(=O)Nc2cccc(S(=O)(=O)N3CCCC3)c2)c2ccccc2c1=O,-8.08% (inactive),–
Cc1nc(CC(=O)NNS(=O)(=O)c2cccc(Cl)c2Cl)cs1,-1.61% (inactive),–
CN(C(=O)COC(=O)c1ccc(Cl)s1)C1(C#N)CCCCC1,-4.33% (inactive),–
Cc1ccc(S(=O)(=O)N(C)CCCC(=O)N2CCOCC2)cc1,-2.14% (inactive),–
O=C(OCc1ccc(F)cc1)c1ccc2c(c1)-c1ccccc1C2=O,6.7% (inactive),–
CCOC(=O)c1ccc(COC(=O)c2ccc3c(c2)-c2ccccc2C3=O)cc1,13.5% (inactive),–
O=C(CCS(=O)(=O)c1ccc(Br)cc1)Nc1ccc(Br)cc1F,-13.3% (inactive),–
Cc1cc(C)n2nc(SCC(=O)N(C)c3c(N)n(Cc4ccccc4)c(=O)[nH]c3=O)nc2n1,-7.52% (inactive),–
CCOC(=O)N/N=C/c1cc(C)n(-c2cccc3ccccc23)c1C,1.3% (inactive),–
Cc1cc(C)n(CC(=O)NC2CCCCC2C)c(=O)c1C#N (configuration not stated),-0.74% (inactive),–
O=C1C=C(N2CCOCC2)c2ccccc2C1=O,9.17% (inactive),–
NC1=CC(=O)C(=O)c2ccccc21,27.9% (inactive),–
COc1ccc(C(C)=O)cc1CSc1nc2cc(C(=O)O)ccc2c(=O)n1Cc1ccccc1,4.46% (inactive),–
O=C(CSc1nncs1)NCCNC(=O)CSc1nncs1,-2.96% (inactive),–
Cc1[nH]n(-c2ccccc2)c(=O)c1Sc1ccc(Cl)cc1,13.9% (inactive),–
Cc1[nH]n(C(C)(C)C)c(=O)c1Sc1ccccc1,-11.6% (inactive),–
CC(C)(C)c1ccc(-c2nc(C=O)c3ccccn23)cc1,0% (inactive),–
N#C/C(=C\c1ccccc1)C(=O)NNS(=O)(=O)c1ccc(Br)cc1,13.6% (inactive),–
N#C/C(=C/c1cccc([N+](=O)[O-])c1)C(=O)Nc1ccccc1O,5.78% (inactive),–
COC(CNC(=O)c1coc2nc3ccccc3nc12)OC,-7.62% (inactive),–

Structure (SMILES),inhibition,inhibition [1] [%]
COC(CNC(=O)c1cccnc1)OC,-7.01% (inactive),–
O=[N+]([O-])c1ccc(CN2CCC(Cc3ccccc3)CC2)cc1,-6.79% (inactive),–
CCN1CCN(CCCNC(=O)CNC(=O)c2nn(-c3ccc(OC)cc3)c(=O)c3ccccc23)CC1,0.79% (inactive),–
CCCCCc1nnc(N)s1,0% (inactive),–
CN1CCN(NC(=O)CSc2ccc(Cl)cc2Cl)CC1,-10.7% (inactive),–
CCOC(=O)c1c(C)nc2c(c1-c1cc(OC)ccc1OC)C(=O)c1ccccc1-2,0% (inactive),3.65
CCOC(=O)c1c2c(n(Cc3ccccc3)c1C)C(=O)C(=O)c1ccccc1-2,25.5% (inactive),–
Cc1ccc(NC2=CC(=O)C(=O)c3ccccc32)cc1,54.8% (inactive),5.15
O=C1C=C(Nc2ccc(F)cc2)c2ccccc2C1=O,0.37% (inactive),–
CC(C)(C)c1ccc(C2(C)NC(=O)N(CC(=O)c3ccc[nH]3)C2=O)cc1 (configuration not stated),-2.04% (inactive),–
CC(OC(=O)c1cccc(-n2cnnn2)c1)c1nc2ccccc2c(=O)[nH]1 (configuration not stated),-3.65% (inactive),–
CC(=O)OCC1=C(C(=O)O)N2C(=O)[C@@H](NC(=O)Cc3ccccc3)[C@H]2SC1,-1.45% (inactive),–
CC(=O)OCC1=C(C(=O)O)N2C(=O)C(NC(=O)CCn3nc(C)c(Cl)c3C)C2SC1 (configuration not stated),0.78% (inactive),–
O=C(O)c1cccc(NC(=O)c2ccc3c(c2)C(=O)N(Cc2ccco2)C3=O)c1,-0.72% (inactive),–
O=C1NC(=O)/C(=C/c2ccccc2OCc2ccccc2)S1,11.6% (inactive),–
O=C(O)CCCCN1C(=O)/C(=C\c2ccc(OCc3ccccc3)c(OCc3ccccc3)c2)SC1=S,6.5% (inactive),–
O=C1NC(=O)/C(=C\c2ccccc2OCc2ccccc2)S1,-0.78% (inactive),–
Cc1nn(-c2ccccc2)c(Cl)c1/C=C1\C(=O)N(C)C(=S)N1C,-12.7% (inactive),–
Cc1nn(-c2ccccc2)c(Cl)c1/C=C1\SC(=S)N(C)C1=O,4.37% (inactive),–
O=C(O)CCCN1C(=O)/C(=C\c2ccco2)SC1=S,47.7% (inactive),–
CN1C(=O)/C(=C\c2ccccc2OCc2ccccc2)SC1=S,-2.61% (inactive),–
O=C(O)COc1ccccc1/C=C1\SC(=O)N(Cc2ccc(F)cc2)C1=O,8.1% (inactive),–
CC(Oc1ccccc1)C(=O)N=C1SC2CS(=O)(=O)CC2N1Cc1ccccc1 (configuration not stated),0% (inactive),–
Cc1nc(-c2ccccc2)sc1C(=O)Nc1ccccc1F,0% (inactive),–

Structure (SMILES),inhibition,inhibition [1] [%]
CCOC(=O)N1CCN(C(=O)c2cn(CC)c3ccc(S(=O)(=O)N(C)C4CCCCC4)cc3c2=O)CC1,2.95% (inactive),–
O=C(NO)C1CC2C=CC1C2 (configuration not stated),-6.15% (inactive),–
CCn1ccc2c(OCC(=O)NCCc3ccc(OC)c(OC)c3)cccc2c1=O,-3.6% (inactive),–
CC(=C\c1ccccc1)/C=C1/SC(=S)N(CCCC(=O)O)C1=O,19% (inactive),–
CC(=C\c1ccccc1)/C=C1/SC(=S)N(CCC(=O)O)C1=O,11.1% (inactive),–
CN1C(=O)S/C(=C/c2ccccc2OCc2ccc(C(=O)O)cc2)C1=O,5.16% (inactive),–
CCOc1ccccc1C=C1SC(=S)N(CC)C1=O,6.98% (inactive),–
O=C(Nc1cccc(C(=O)O)c1)/C(=C\c1ccccc1)NC(=O)c1ccccc1Cl,-2.05% (inactive),–
O=C1CCc2cc(S(=O)(=O)NCCc3ccc(Cl)cc3)cc3c2N1CC3,3.62% (inactive),–
O=S(=O)(c1cccc2cccc(Cl)c12)N1CCCC1,-4.68% (inactive),–
O=C(CCC1CCCN(C(=O)CCC(F)(F)F)C1)NCc1ccc(F)c(F)c1 (configuration not stated),-0.74% (inactive),–
O=C(COC(=O)c1ccco1)NCc1ccccc1Cl,3.03% (inactive),–
Nc1ccc(S(=O)(=O)c2cccc(N)c2)cc1,-5.56% (inactive),–
Nc1ccc(S(=O)(=O)c2ccc(N)cc2)cc1,1.49% (inactive),–
COCCn1c(C)cc(C(=O)CSc2n[nH]c(N)n2)c1C,-0.41% (inactive),–
O=C1c2c([N+](=O)[O-])cc([N+](=O)[O-])cc2S(=O)N1Cc1ccccc1 (configuration not stated),10.1% (inactive),–
O=c1c2c([N+](=O)[O-])cc([N+](=O)[O-])cc2sn1Cc1ccccc1,18.3% (inactive),–
COC(=O)c1ccc(NC(=O)CCCCCn2nnc3ccccc3c2=O)cc1,-0.65% (inactive),–
O=C1CN(C(=O)N[C@@H](Cc2ccccc2)C(=O)N[C@H](Cc2ccccc2)C(=O)O)c2ccccc2N1,-2.17% (inactive),–
COc1cc(OC)cc(N(C(=O)C2COc3ccccc3O2)C(C(=O)NC2CCCCC2)c2ccc(O)cc2)c1 (configuration not stated),-5.19% (inactive),–
COc1ccccc1NC(=O)Nc1ccccc1C(N)=O,-5.31% (inactive),–
CCOc1ccc(C(=O)N/N=C/c2ccc(-c3ccc(S(=O)(=O)Nc4ncccn4)cc3)o2)cc1,0.82% (inactive),–
NC(=O)N/N=C/c1ccc(-c2ccc(S(=O)(=O)Nc3ncccn3)cc2)o1,-2.88% (inactive),–
